KB-3-1 cytotox = KB-3-1 parental cell cytotoxicity | Potency, µM (series often up to 46.1 µM), actives largely listed as cytotoxic | KB-3-1 viability, CellTiter-Glo ATP luminescence, 72 h | 1.4% of 400,000 active; also: % is scaled to controls: 0 for no effect and ±100 for the full control effect; nearly all actives have a fitted effect of over 60% in size
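Luminescent ATP read-out (CellTiter-Glo) measures survival of drug-naive KB-3-1 cells after 72 h compound exposure at 37 °C. Titration series was screened from lowest to highest concentration, with DMSO vehicle plates as background controls.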
PTAP TSG101 blk = blocks PTAP/TSG101 interaction to inhibit HIV-1 budding; 340,000 tested, under 10 active; Q99816; AID 493005; Potency, µM (doses to about 115 µM), without a hit: top-dose activity change, negative = inhibition, actives largely listed as inhibitors; Fluorescence polarization, FITC-PTAP peptide / Tsg101 binding; active = well fitted inhibition curve with a large enough effect in the main read-out, with a control signal flat, not every such curve was filed as active; inconclusive = small, poorly fitted or top-dose-only effect, or effect the other way, or a change in a side signal; inactive = no such curve, though single readings can be large or run the other way; also: % of control where 0% means no effect
Target sequence (Q99816 whole entry, looked up): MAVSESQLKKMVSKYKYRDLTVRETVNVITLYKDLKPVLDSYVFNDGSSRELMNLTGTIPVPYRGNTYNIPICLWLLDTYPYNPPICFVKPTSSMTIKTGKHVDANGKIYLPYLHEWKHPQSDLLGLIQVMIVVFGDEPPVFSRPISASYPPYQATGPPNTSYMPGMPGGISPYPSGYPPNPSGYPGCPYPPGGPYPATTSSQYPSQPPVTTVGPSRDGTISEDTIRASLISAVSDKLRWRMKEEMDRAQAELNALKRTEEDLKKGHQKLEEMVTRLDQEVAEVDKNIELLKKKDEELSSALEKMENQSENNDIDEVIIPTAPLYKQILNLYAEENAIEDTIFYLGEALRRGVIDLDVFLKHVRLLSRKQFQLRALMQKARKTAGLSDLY
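Fluorescence polarization binding of Tsg101 binding domain (10 uM final) to FITC-labeled PTAP peptide (50 nM final) in HEPES pH 7.5 buffer with NaCl, Tween 20, EDTA, TCEP. Compounds added before peptide; binding 20 min at RT.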
MCF10A rereplic = induces DNA re-replication in MCF 10a normal breast cells | MCF 10A DNA re-replication, Hoechst nuclear intensity, 48 h | Potency, µM (titrated, usually from 46.1 µM), for the others: at the top dose activity, positive = re-replication, usual class: activators | 2.9% of 350,000 active | AID 624296; also: % of control where 0% means no effect; nearly all actives have a fitted effect of over 50% in size
PINK1 expr mod = PINK1 expression modulation | PINK1 immunofluorescence, high-content cytometry, 24 h | Potency, µM (series often up to 76.6 µM), inactives show at the highest dose activation (PINK1 increase), hits mostly activators | 0.2% of 410,000 active | AID 624263; active = well fitted activation curve with a large enough effect; inconclusive = small, poorly fitted or top-dose-only effect; cell line not stated here; also: % of control where 0% means no effect; nearly all actives have a fitted effect of over 65% in size
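Measures PINK1 amount and localization on or inside mitochondria by immunofluorescence. Stable cells get compounds at 5 concentrations for 24 hours before fixation and staining; CCCP controls included.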
SW480 rerep = induces DNA re-replication in SW480 colon adenocarcinoma cells; SW480 DNA re-replication, Hoechst DNA content imaging, 48 h; Potency, µM (doses to about 46.1 µM), without a hit: at the top dose re-replication activation, hits mostly activators; 1.8% of 340,000 active; AID 624297; also: % of control where 0% means no effect; nearly all actives have a fitted effect of over 55% in size
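Image-based DNA-content assay: after two days of treatment, nuclei were labelled with the DNA dye Hoechst and imaged, and hits were compounds raising the count of nuclei showing high fluorescence intensity.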
KB-V1 MDR tox = kills drug-selected multidrug resistant KB-V1 cells. KB-V1 MDR cells viability, CellTiter-Glo, 72 h. Potency, µM (highest dose often 46.1 µM), hits mostly cytotoxic. 3.4% of 400,000 active; also: % is scaled to controls: 0 for no effect and ±100 for the full control effect; nearly all actives have a fitted effect of over 60% in size
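Potencies derive from concentration-effect curves fitted to normalized luminescence (CellTiter-Glo) of KB-V1 cells treated for 72 h at 37 degrees C in phenol-red-free DMEM containing 10% FBS.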
Numbers without * were called inactive; i = inactive; ? = inconclusive; . = no result given; ! = not active in a repeat; [ ] = dose if it differs, or a comment. Rows were chosen to be rich in hits. Some 6.8% of all compounds tested hit in one or more screens of this group. Unless noted, calls follow the shape of the dose curve; as a rule, active = well fitted curve in the direction sought with a large enough effect; inconclusive = small, poorly fitted or top-dose-only effect, or another doubt; inactive = no such curve, though single readings can be large; an effect the other way counts as inactive or inconclusive. Potency is read from the fitted curve at half-maximal effect.

SMILES	KB-3-1 cytotox	PTAP TSG101 blk	MCF10A rereplic	PINK1 expr mod	SW480 rerep	KB-V1 MDR tox
C=C(Nc1ccc(OCC)cc1)Nc1ccc(OCC)cc1	.	.	12.1%	.	-2.8%	.
CCOc1ccccc1NC(=O)CN(c1ccc(OC)cc1)S(=O)(=O)c1c(C)noc1C	5.8µM*	-0.1%	6.51µM*	5.6%	5.8µM*	2.59µM*
CC(C)CCSc1nnc2n(-c3ccccc3)c(=O)c3c4c(sc3n12)CC(C)CC4 (centres undefined)	.	.	.	0.7%	.	.
CC(C)C(c1nnnn1C(C)(C)C)N1CCOCC1 (centres undefined)	i	-10.0%	-0.3%	1.5%	0.2%	i
O=C(N/N=C/c1ccc(N2CCCCC2)o1)c1ccccc1	?	-5.6%	23.1µM*	-0.9%	?	i
CCc1ccc(CNC(=O)COc2cc(=O)n(CC)c3ccccc23)cc1	?	.	.	8.6%	.	i
COC(=O)c1cccc(Nc2c3c(nc4ccccc24)CCC3)c1	20.6µM*	-5.6%	?	23.3%	?	18.4µM*
COc1ccc(OC)c(NC(=O)Cn2cnc3sc(C)c(S(=O)(=O)N4CCN(c5ccccc5OC)CC4)c3c2=O)c1	i	.	.	1.9%	.	i
COC(=O)[C@@]12C[C@@H](CC(=O)NCc3ccccc3)C(=O)N(CCc3ccc(OC)c(OC)c3)C1=CCC(C)(C)C2	i	.	.	.	.	?
CC1CCN(C(c2ccccc2)c2sc3nc(-c4ccco4)nn3c2O)CC1 (centres undefined)	.	.	.	-0.7%	.	.
COC(=O)CSc1[nH]c2ccccc2c1[N+](=O)[O-]	i	-3.0%	14.6µM*	-0.4%	-3.3%	i
CC(c1ccco1)N(C(=O)c1ccccc1NS(=O)(=O)c1ccc(Cl)c([N+](=O)[O-])c1)c1ccccn1 (centres undefined)	i	-3.9%	23.1µM*	-4.6%	2.9%	?
CC(C)OCCCNC(=O)CSc1c2c(nc3ccc(Cl)cc13)CCCC2	.	.	.	2.6%	.	.
CCOc1cc(CNC(=O)Cn2c(-c3cccs3)cc3cc(F)ccc32)ccc1OC	i	.	.	11.2%	.	11.6µM*
COC(=O)CC1COc2ccccc2N1C(=O)c1ccc(OC)cc1 (centres undefined)	i	-6.7%	-1.7%	-0.1%	1.5%	i
Cc1ccccc1OCc1nc2ccc(S(=O)(=O)N3CCOCC3)cc2[nH]1	i	-5.1%	5.3%	25.9%[38.3 µM]	0.0%	20.6µM*
Cc1ccc(NC(=O)CN2CCCN(Cc3cc(C)ccc3C)S2(=O)=O)c(Cl)c1	i	.	.	0.1%	.	i
COc1cccc(C2CN(c3ccc(F)cc3F)N=C2c2cccs2)c1OC (centres undefined)	i	2.2%	?	15.6%	4.11µM*	i
Cc1ccc(-c2nnc3ccc(SCC(=O)NCc4ccco4)nn23)cc1	i	-1.7%	0.4%	-0.2%[38.3 µM]	1.7%	?
CC(=O)c1c(C)[nH]c(C(=O)Nc2cccc(S(=O)(=O)N(C)c3ccccc3)c2)c1C	?	-6.3%	23.1µM*	-1.4%	23.1µM*	?
COc1ccc(-c2nc(NC(=O)c3cc(C(C)(C)C)nn3C)sc2C)cc1	i	-2.7%	14.6µM*	15.4%[38.3 µM]	16.4µM*	2.31µM*
COc1ccc(C(=O)c2cc([N+](=O)[O-])ccc2N2CCCC2)cc1	?	-0.4%	1.46µM*	0.2%	18.4µM*	?
COc1ccc(-c2cc3nc(C)cc(N)n3n2)cc1	?	-1.8%	2.1%	0.3%	-7.3%	?
CN(C)c1ccc(/C=C/c2nc3ccccc3s2)cc1	16.4µM*!	0.6%	?	44.7µM*	9.2µM*	13µM*!
O=c1[nH]ncc(N/N=C\c2cccs2)c1Cl	?	-0.3%	9.3%	-0.1%	-8.6%	3.26µM*
SMILES	KB-3-1 cytotox	PTAP TSG101 blk	MCF10A rereplic	PINK1 expr mod	SW480 rerep	KB-V1 MDR tox
C=CCn1c(SCc2ccc(Cl)cc2)nc2cc(C(=O)N3CCC(C(N)=O)CC3)ccc2c1=O	?	-8.5%	-0.2%	-2.4%	-111.0%	25.9µM*
CCOc1ccccc1CNC(=O)CN1C(=O)CCc2cc(S(=O)(=O)N3CCCCC3)ccc21	i	.	.	1.9%	.	i
CC(=O)Nc1cccc(Oc2ncnc3scc(-c4ccc(C(C)C)cc4)c23)c1	?	0.9%	23.1µM*	-2.0%	?	20.6µM*
COc1cc(OC)c(N(C)C(=O)Cn2ncc3c([nH]c4ccccc43)c2=O)cc1Cl	i	.	.	3.9%	.	i
Nc1nn(-c2ccccc2)c(N)c1N=Nc1ccccc1	?	-1.7%	5.8µM*	10.6%	5.17µM*	5.8µM*
O=S(Cc1ccc(Br)cc1)Cc1nnc(SCc2ccc(Br)cc2)n1-c1ccccc1 (centres undefined)	16.4µM*	-2.9%	23.1µM*	-0.9%	?	2.91µM*
CC(C)c1ccc(C2(C)NC(=O)N(C(C)C(=O)Nc3ccc(N4CCOCC4)cc3)C2=O)cc1 (centres undefined)	i	-9.1%	?	3.0%	6.51µM*	i
O=C(NCC(=O)N1CCN(S(=O)(=O)c2ccccc2F)CC1)c1ccc2ccccc2c1	i	-5.8%	1.6%	-3.5%	-34.4%	i
COc1cc(NC(=O)c2n[nH]c(=O)c3ccccc23)cc(OC)c1	i	-0.4%	0.3%	-0.9%	3.4%	i
CC(=NNc1nc2ccccc2s1)c1ncccn1	2.31µM*	1.5%	?	0.7%	?	1.3µM*
COc1cc(OC)nc(Oc2ccccc2/C=N/O)n1	i	-0.6%	8.9%	3.0%	0.6%	i
Fc1cccc(Nc2c3c(nc4ccccc24)CCC3)c1	?	-2.8%	6.1%	?	-1.1%	?
Cc1ccccc1-n1c(SCC(=O)c2c(N)n(C)c(=O)n(C)c2=O)nc2sc3c(c2c1=O)CCCC3	?	-5.5%	?	-2.1%	-11.4%	23.1µM*
CSc1nc2ccccc2cc1/C=C(\C#N)c1cccc(Cl)c1	20.6µM*	-2.6%	8.2µM*	0.2%	?	?
CC(=O)c1ccc(Nc2c3c(nc4ccccc24)CCCC3)cc1	?	-4.5%	14.6µM*	2.7%	?	i
O=C(Nc1ccc(Cl)c(Cl)c1)Nc1nc(-c2ccccc2)cs1	11.6µM*	1.2%	?	15.4%	27.4%	6.51µM*
O=C(Nc1ccc(Oc2ccccc2)cc1)Nc1nnc(-c2ccncc2)s1	?	.	.	.	.	i
Cc1cccc(NC(=O)Cn2c(=O)n(CCCCCC(=O)NCc3ccc4c(c3)OCO4)c(=O)c3sccc32)c1	.	.	.	1.1%	.	.
Cc1cc(C(=O)OCC(=O)NNC(=O)c2cccs2)ccc1[N+](=O)[O-]	i	-4.8%	?	0.7%	11.6µM*	i
COc1cc(NC(=O)CSc2nc3ccccc3n2-c2ccccc2)c(C)cc1[N+](=O)[O-]	i	-1.9%	?	3.8%	-4.6%	8.2µM*
